Assay results from PubChem BioAssay AID1159580 (chemical genetic matrix, 2015).
About 2,000 (36%) of roughly 5,500 compounds were called active. Not shown: some 18% with an inconclusive outcome. Cut-off read from the data, not from the text of the source: active = normalized growth mostly below about 0.91 (no sharp cut-off); inconclusive = no clear call, values can overlap the other calls; inactive = mostly above about 0.92. The list shows a part of the results.

Assay: chemical genetic growth profiling, strain panel (AID 1159580);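 note: tested at 20 µM; growth read once vehicle control cultures reached saturation at 30 °C; 1 = growth at the plate median or of vehicle wells; lower values mean less growth of the strain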
Conditions: growth OD

Measured: normalized growth

C[N+]1(C)C[C@H](O)[C@H](C(=O)[O-])C1
inactive: S. cerevisiae deletion strains, locus YJR043C, strain POL32, hits give low values 0.995 | S. cerevisiae deletion strains, locus YJR075W, strain HOC1, hits give low values 0.994 | S. cerevisiae deletion strains, locus YKL009W, strain mrt4, hits give low values 0.991 | S. cerevisiae deletion strains, locus YKL068W, hits give low values 0.996 | S. cerevisiae deletion strains, locus YKL085W, strain MDH1 (second series), hits give low values 0.988 | S. cerevisiae deletion strains, locus YKL085W, strain MDH1, hits give low values 0.988 | S. cerevisiae deletion strains, locus YKL160W, strain elf1, hits give low values 0.993 | S. cerevisiae deletion strains, locus YKL190W, strain CNB1, hits give low values 1.01 | S. cerevisiae deletion strains, locus YKR001C, strain vps1, hits give low values 0.995 | S. cerevisiae deletion strains, locus YKR026C, strain gcn3, hits give low values 1.01 | S. cerevisiae deletion strains, locus YKR091W, strain srl3, hits give low values 1.01 | S. cerevisiae deletion strains, locus YLL001W, strain dnm1, hits give low values 1 | S. cerevisiae deletion strains, locus YLL026W, hits give low values 1.02 | S. cerevisiae deletion strains, locus YLL041C, strain sdh2, hits give low values 1.01 | S. cerevisiae deletion strains, locus YLR027C, strain aat2, hits give low values 1.01 | S. cerevisiae deletion strains, locus YLR039C, strain RIC1, hits give low values 1.02 | S. cerevisiae deletion strains, locus YLR058C, strain SHM2, hits give low values 1.01 | S. cerevisiae deletion strains, locus YLR102C, strain apc9, hits give low values 0.995 | S. cerevisiae deletion strains, locus YLR221C, strain rsa3, hits give low values 0.997 | S. cerevisiae deletion strains, locus YLR258W, strain gsy2, hits give low values 1.03 | S. cerevisiae deletion strains, locus YLR262C, strain YPT6 (second series), hits give low values 1.02 | S. cerevisiae deletion strains, locus YLR262C, strain YPT6, hits give low values 1.01 | S. cerevisiae deletion strains, locus YLR268W, strain sec22, hits give low values 0.991 | S. cerevisiae deletion strains, locus YLR320W, strain mms22, hits give low values 1.03 | S. cerevisiae deletion strains, locus YLR330W, strain CHS5, hits give low values 1 | S. cerevisiae deletion strains, locus YLR342W, strain FKS1 (second series), hits give low values 1.02 | S. cerevisiae deletion strains, locus YLR342W, strain FKS1, hits give low values 1.01 | S. cerevisiae deletion strains, locus YLR357W, strain rsc2, hits give low values 1.02 | S. cerevisiae deletion strains, locus YLR370C, strain arc18, hits give low values 1.02 | S. cerevisiae deletion strains, locus YLR371W, strain rom2, hits give low values 0.996 | S. cerevisiae deletion strains, locus YLR384C, strain iki3, hits give low values 1.02 | S. cerevisiae deletion strains, locus YLR418C, strain cdc73, hits give low values 1.01 | S. cerevisiae deletion strains, locus YML016C, strain PPZ1, hits give low values 1.01 | S. cerevisiae deletion strains, locus YML032C, strain rad52, hits give low values 0.991 | S. cerevisiae deletion strains, locus YML120C, strain ndi1, hits give low values 0.991 | S. cerevisiae deletion strains, locus YML124C, strain tub3, hits give low values 0.997 | S. cerevisiae deletion strains, locus YMR058W, strain fet3, hits give low values 1.01 | S. cerevisiae deletion strains, locus YMR078C, strain ctf18, hits give low values 1.01 | S. cerevisiae deletion strains, locus YMR125W, strain sto1, hits give low values 1.02 | S. cerevisiae deletion strains, locus YMR129W, hits give low values 1.01 | S. cerevisiae deletion strains, locus YMR205C, strain PFK2, hits give low values 1.04 | S. cerevisiae deletion strains, locus YMR223W, strain ubp8, hits give low values 0.989 | S. cerevisiae deletion strains, locus YMR231W, strain pep5, hits give low values 1.01 | S. cerevisiae deletion strains, locus YMR263W, strain SAP30, hits give low values 1.02 | S. cerevisiae deletion strains, locus YMR307W, strain GAS1, hits give low values 1.07 | S. cerevisiae deletion strains, locus YNL067W, strain RPL9B, hits give low values 1.01 | S. cerevisiae deletion strains, locus YNL071W, strain lat1, hits give low values 1.02 | S. cerevisiae deletion strains, locus YNL128W, strain TEP1, hits give low values 1.01 | S. cerevisiae deletion strains, locus YNL153C, strain GIM3, hits give low values 1.01 | S. cerevisiae deletion strains, locus YNL209W, strain ssb2, hits give low values 1.01 | S. cerevisiae deletion strains, locus YNL233W, strain BNI4, hits give low values 1.01 | S. cerevisiae deletion strains, locus YNL248C, strain rpa49, hits give low values 0.98 | S. cerevisiae deletion strains, locus YNL250W, strain rad50, hits give low values 0.992 | S. cerevisiae deletion strains, locus YNL271C, strain bni1, hits give low values 0.995 | S. cerevisiae deletion strains, locus YNL298W, strain CLA4, hits give low values 1 | S. cerevisiae deletion strains, locus YNL307C, strain MCK1, hits give low values 1.01 | S. cerevisiae deletion strains, locus YNL322C, strain KRE1 (second series), hits give low values 1.02 | S. cerevisiae deletion strains, locus YNL322C, strain KRE1, hits give low values 1.01 | S. cerevisiae deletion strains, locus YNR049C, strain mso1, hits give low values 1.01 | S. cerevisiae deletion strains, locus YNR052C, strain pop2, hits give low values 1 | S. cerevisiae deletion strains, locus YOL006C, strain TOP1, hits give low values 1.06 | S. cerevisiae deletion strains, locus YOL012C, strain htz1 0.813 | S. cerevisiae deletion strains, locus YOL147C, strain pex11, hits give low values 1 | S. cerevisiae deletion strains, locus YOR001W, strain rrp6, hits give low values 0.989 | S. cerevisiae deletion strains, locus YOR061W, strain CKA2, hits give low values 1 | S. cerevisiae deletion strains, locus YOR069W, strain VPS5, hits give low values 1 | S. cerevisiae deletion strains, locus YOR070C, strain gyp1, hits give low values 1.01 | S. cerevisiae deletion strains, locus YOR080W, strain dia2, hits give low values 1.01 | S. cerevisiae deletion strains, locus YOR083W, strain WHI5, hits give low values 0.979 | S. cerevisiae deletion strains, locus YOR106W, strain vam3, hits give low values 0.996 | S. cerevisiae deletion strains, locus YOR136W, strain idh2, hits give low values 0.996 | S. cerevisiae deletion strains, locus YOR144C, strain elg1, hits give low values 0.996 | S. cerevisiae deletion strains, locus YOR184W, strain ser1, hits give low values 1.01 | S. cerevisiae deletion strains, locus YOR265W, strain rbl2, hits give low values 1.01 | S. cerevisiae deletion strains, locus YOR270C, strain vph1, hits give low values 1.02 | S. cerevisiae deletion strains, locus YOR290C, strain snf2, hits give low values 1 | S. cerevisiae deletion strains, locus YOR316C, strain cot1, hits give low values 0.995 | S. cerevisiae deletion strains, locus YPL051W, strain arl3, hits give low values 1.02 | S. cerevisiae deletion strains, locus YPL055C, strain LGE1, hits give low values 1.03 | S. cerevisiae deletion strains, locus YPL078C, strain atp4, hits give low values 1 | S. cerevisiae deletion strains, locus YPL106C, strain sse1, hits give low values 1.04 | S. cerevisiae deletion strains, locus YPL240C, strain hsp82, hits give low values 1.02 | S. cerevisiae deletion strains, locus YPL241C, strain CIN2, hits give low values 1.01 | S. cerevisiae deletion strains, locus YPR119W, strain clb2, hits give low values 1 | S. cerevisiae deletion strains, locus YPR141C, strain kar3, hits give low values 1 | S. cerevisiae deletion strains, locus YPR163C, strain tif3, hits give low values 0.996 | S. cerevisiae deletion strains, locus YPR167C, strain met16, hits give low values 0.995 | S. cerevisiae deletion strains, strain wtn01, hits give low values 0.988 | S. cerevisiae strains, strain wild type, hits give low values 1
